Experimental data: PubChem BioAssay AID1445 (SRMLSC, 2008)
The campaign covered roughly 220,000 compounds. About 910 (0.41%) were called active.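 The calls were made as follows: active = primary inhibition above the hit cutoff, then over 50% inhibition at one or more dose response concentrations (cut at about 23% in these data, passing the limit was not always enough); inconclusive = conflicting primary data, or primary hits not chosen for dose response; inactive = low primary inhibition, or under 50% at every dose.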 Many of the other results were omitted from the sample, so actives are more common in it than they were. Results with a measured potency or affinity are listed apart.

Target: Aminopeptidase N (Plasmodium falciparum (isolate 3D7)) (UniProt O96935)
Sequence (O96935 whole entry, looked up): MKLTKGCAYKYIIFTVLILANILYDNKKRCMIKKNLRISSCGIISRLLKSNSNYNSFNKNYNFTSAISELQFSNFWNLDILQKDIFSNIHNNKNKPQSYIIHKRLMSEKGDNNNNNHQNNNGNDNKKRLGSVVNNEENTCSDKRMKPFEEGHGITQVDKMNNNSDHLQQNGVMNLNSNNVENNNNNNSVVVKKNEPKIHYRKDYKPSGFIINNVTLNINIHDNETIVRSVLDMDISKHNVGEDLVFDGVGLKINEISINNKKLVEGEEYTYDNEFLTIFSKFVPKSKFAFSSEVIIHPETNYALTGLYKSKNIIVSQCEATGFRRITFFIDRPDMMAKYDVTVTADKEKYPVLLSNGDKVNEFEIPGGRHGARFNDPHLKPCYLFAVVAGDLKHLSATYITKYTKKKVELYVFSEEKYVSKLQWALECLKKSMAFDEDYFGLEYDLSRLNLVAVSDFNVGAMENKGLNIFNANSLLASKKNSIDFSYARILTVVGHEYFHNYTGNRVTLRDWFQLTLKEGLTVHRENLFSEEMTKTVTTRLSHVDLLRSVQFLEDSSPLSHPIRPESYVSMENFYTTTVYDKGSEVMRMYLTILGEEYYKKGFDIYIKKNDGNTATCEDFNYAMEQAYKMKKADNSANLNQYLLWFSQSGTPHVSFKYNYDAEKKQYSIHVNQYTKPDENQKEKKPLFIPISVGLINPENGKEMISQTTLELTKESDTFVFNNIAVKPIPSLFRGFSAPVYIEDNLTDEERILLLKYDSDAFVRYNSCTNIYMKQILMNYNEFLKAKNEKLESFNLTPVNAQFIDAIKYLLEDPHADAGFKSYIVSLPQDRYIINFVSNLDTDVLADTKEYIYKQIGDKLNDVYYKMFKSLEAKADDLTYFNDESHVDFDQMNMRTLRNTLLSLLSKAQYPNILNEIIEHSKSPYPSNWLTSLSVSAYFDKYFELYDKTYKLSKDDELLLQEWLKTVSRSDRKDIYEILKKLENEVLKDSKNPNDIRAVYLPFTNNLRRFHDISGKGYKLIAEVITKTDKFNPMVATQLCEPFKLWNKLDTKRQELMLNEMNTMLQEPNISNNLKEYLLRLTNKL
Assay: malaria alanyl aminopeptidase activity blockers – biochemical, fluorogenic H-Leu-NHMec substrate, 1536-well (AID 1445);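 also: plate controls were DMSO full reaction for no effect and no enzyme background for full effect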
Conditions: recombinant M1AAP, H-Leu-NHMec fluorogenic kinetic assay; at 30 µM, hits give high values unless noted

inhibition, active:
CSc1cccc(-n2cc(-c3ccc4c(c3)OCO4)[nH]c2=O)c1 25.8%
COc1cc(NC(=O)c2cccs2)c(OC)cc1NC(=O)CCn1nnc2ccccc21 25%
Cc1cc(SCC(=O)N/N=C/c2ccc(O)cc2O)c(C)cc1Br 24%
COC(=O)C1=C(N)Oc2cc(C)n(CCCn3ccnc3)c(=O)c2C1c1ccc(Cl)cc1 (stereo unspecified) 27.9%

inhibition, inactive:
O=C(Nc1ccc2c(c1)OCO2)C1CCN(S(=O)(=O)c2cccs2)CC1 3.56%
COc1cccc(NC(=O)CSc2nc3n[nH]c(C)c3c(=N)n2-c2cccc(OC)c2)c1 1.29%
COc1cc(NC(=O)Cc2cccs2)ccc1-n1cnnn1 4.02%
O=C(Nc1ccc(F)cc1F)c1ccccc1-c1ccccc1 -1.46%
O=C(CSc1nnc(NCc2ccccc2)s1)NC1CCS(=O)(=O)C1 (stereo unspecified) -0.46%
Cc1cc(C)n2nc(C(=O)NNC(=O)c3ccccc3)nc2n1 5.93%
Clc1cnc(N/N=C/c2cccs2)c(Cl)c1 4.04%
CCOC(=O)COc1ccc(Br)cc1C1NC(=O)NC(C)=C1C(=O)NCc1ccccc1 (stereo unspecified) -5.37%
O=C(CSc1nnc(-c2ccccc2)n1Cc1ccccc1)NNC(=O)c1ccccc1O 16.1%
Cc1[nH][nH]c(=O)c1C(c1ccc([N+](=O)[O-])cc1)c1c(C)[nH][nH]c1=O -16.2%
Cc1cccc(NC(=O)C(NS(=O)(=O)c2ccc3c(c2)CCC(=O)N3)c2ccccc2)n1 (stereo unspecified) 2.64%
CN1C(=O)/C(=C/c2ccccc2OCc2ccc(C(=O)O)cc2)NC1=S 22.6%
CCOC(=O)C1CCCN(CC(=O)c2c[nH]c3ccc(C)cc23)C1 (stereo unspecified) 5.27%
COc1ccc(/C=C/c2cc(C(F)(F)F)[nH]c(=O)n2)cc1OC 10.6%
COc1ccc(S(=O)(=O)Nc2cc([N+](=O)[O-])ccc2OC)cc1 14.5%
O=C(Cn1nnc2ccccc21)Nc1ccccc1[N+](=O)[O-] -1.91%
COc1cccc(NC(=O)Cc2nnc(SCCOc3ccccc3)n2C)c1 8.03%
CSC(=NC#N)N1CCN(c2ccc([N+](=O)[O-])cc2)CC1 8.93%
COc1ccc(/C(N)=N/OC(=O)c2ccc3c(c2)OCO3)cc1OC 1.74%
O=C(NCc1cccs1)C1CCC(CNS(=O)(=O)c2ccc(Br)s2)CC1 (stereo unspecified) -4.74%
O=C(CN1CCC(NC(=O)c2ccccc2Cl)CC1)NCc1ccco1 12.1%
Cc1ccc(NC(=O)N2CCN(S(=O)(=O)c3ccccc3)CC2)cc1 -1.89%
NC1=NC(=O)/C(=C\c2ccco2)S1 9.69%
O=C1NCCN(Cc2cccc(Oc3ccccc3)c2)C1CC(=O)N1CCCCO1 (stereo unspecified) 1.7%
Cc1cc2nc(N=C(N)N)nc(C)c2cc1C 9.31%
Cc1ccc(S(=O)(=O)NN=C2CCN(Cc3ccccc3)CC2)cc1 4.22%
CC(C)N(Cc1nc(-c2ccccc2)no1)C(=O)C(Cl)(Cl)Cl 1.11%
CCC(=O)N1CCN(C(=O)CC)C1c1ccccc1 1.3%
O=C(CN1CCC(C(=O)c2cccc(F)c2)CC1)NCc1cccs1 11.7%
CCOC(=O)c1sc2nc3c(SCCC#N)cc(C(=O)c4cc(F)ccc4O)cn3c(=O)c2c1C 2.71%
O=c1ccc2ccc(Oc3ccc([N+](=O)[O-])cc3[N+](=O)[O-])cc2o1 11.5%
COc1cccc(C(=O)NN2C(=O)C3C4C=CC(O4)C3C2=O)c1 (stereo unspecified) 6.4%
CCCOc1nc2c(c(=O)n(C)c(=O)n2C)n1C 2.15%
Cn1c(O)c(C=NCC2CCNCC2)c(=O)n(C)c1=O -0.42%
CSC1=N/C(=C\c2ccc(Br)o2)C(=O)S1 1.89%
COc1cc(/C=C(\C#N)c2nc3ccc(C)cc3[nH]2)c([N+](=O)[O-])cc1OC 14.8%
O=C(Cn1nnc2ccccc2c1=O)N[C@@H](Cc1ccccc1)C(=O)O 2.79%
COc1ccc(C(=O)NNC(=O)CCC(=O)Nc2cc(C)on2)cc1 6.61%
CC(=O)Cc1nsc(NC(=O)c2ccco2)n1 0.74%
CCc1nnc(NC(=O)CSc2nnc(CNC(=O)c3ccc(OC)c(OC)c3)o2)s1 0.34%
Cc1ccccc1C(=O)Nc1ccnc(-c2ccncc2)n1 -1.17%
COc1ccccc1NC(=O)C1CCCN(S(=O)(=O)c2cnc[nH]2)C1 (stereo unspecified) 1.4%
